# BoNT-A LC inh2 = BoNT/A light chain protease inhibitors, primary screen, biochemical, flow cytometry, MLPCN library; inhibition, % at 10 µM; AID 588499, 2011; Botulinum neurotoxin type A light chain protease (Clostridium botulinum A str. ATCC 3502); 0.17% of 360,000 active; multiplex microsphere protease substrate cleavage; note: plate controls were buffer without enzyme for full effect and enzyme alone for no effect
# MazF activator = activators of E. coli MazEF toxin-antitoxin RNase, primary screen, biochemical, fluorescence, uHTS; Endoribonuclease toxin MazF (Escherichia coli (strain K12)), P0AE70; FAM/BHQ RNA-DNA oligo cleavage fluorescence, 5 h; activation, % at 20 µM; 0.32% of 350,000 active; in the data active = activation above about 50%
# Bead autofluor = flagged as autofluorescent in microsphere protease counterscreen. fluorescence intensity (concentration not given with the values). 3.1% of 360,000 active. compound autofluorescence counterscreen, microsphere flow cytometry; active compounds read high; in the data active = fluorescence intensity above about 16000; inconclusive = no clear call, values can overlap the other calls
# BoNT F protease = BoNT/F light chain protease inhibitors, primary screen, biochemical, flow cytometry, MLPCN library | Botulinum neurotoxin type F light chain protease (Clostridium botulinum) | Multiplex microsphere protease cleavage assay | inhibition, % at 10 µM | 0.22% of 360,000 active | AID 588497, 2011; in the data active = inhibition above about 35%, passing the limit was not always enough; inconclusive = no clear call, values can overlap the other calls; note: plate controls were buffer without enzyme for full effect and enzyme alone for no effect
# Anthrax LF prot = Bacillus anthracis LF protease inhibitors, primary screen, biochemical, multiplex microsphere, MLPCN library. Lethal factor (Bacillus anthracis), P15917. multiplex microsphere protease cleavage assay. inhibition, % at 10 µM. 0.12% of 360,000 active; note: plate controls were buffer without enzyme for full effect and enzyme alone for no effect
# Target sequence (P15917 whole entry, looked up): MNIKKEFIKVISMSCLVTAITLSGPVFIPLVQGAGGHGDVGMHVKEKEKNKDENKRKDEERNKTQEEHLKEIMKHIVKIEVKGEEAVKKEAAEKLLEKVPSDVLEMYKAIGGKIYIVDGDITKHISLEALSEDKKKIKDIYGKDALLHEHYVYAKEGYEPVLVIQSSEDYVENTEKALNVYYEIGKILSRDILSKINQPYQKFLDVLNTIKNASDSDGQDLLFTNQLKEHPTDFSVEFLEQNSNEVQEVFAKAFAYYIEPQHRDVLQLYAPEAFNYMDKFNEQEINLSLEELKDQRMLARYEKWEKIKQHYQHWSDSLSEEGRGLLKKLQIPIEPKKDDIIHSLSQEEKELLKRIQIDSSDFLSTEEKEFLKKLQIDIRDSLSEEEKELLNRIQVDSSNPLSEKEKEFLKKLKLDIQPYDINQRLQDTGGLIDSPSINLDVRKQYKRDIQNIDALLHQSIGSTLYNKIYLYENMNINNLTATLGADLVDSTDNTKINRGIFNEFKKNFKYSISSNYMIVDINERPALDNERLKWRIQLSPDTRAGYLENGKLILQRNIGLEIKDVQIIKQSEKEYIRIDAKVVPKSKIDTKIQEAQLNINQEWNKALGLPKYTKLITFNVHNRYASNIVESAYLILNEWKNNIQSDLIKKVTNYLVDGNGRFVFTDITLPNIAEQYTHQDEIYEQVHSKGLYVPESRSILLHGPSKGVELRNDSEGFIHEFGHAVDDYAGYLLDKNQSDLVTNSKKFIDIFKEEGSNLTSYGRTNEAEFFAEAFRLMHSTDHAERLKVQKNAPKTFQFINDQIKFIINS
# Active calls of the source: *; ? = inconclusive; . = no result given. Rows were chosen to be rich in hits. Some 3.6% of all compounds tested hit in one or more screens of this group. Cut-off read from the data, not from the text of the source, unless noted: active = inhibition above about 30%; inconclusive = no clear call, values can overlap the other calls; inactive = below that.
SMILES,BoNT-A LC inh2,MazF activator,Bead autofluor,BoNT F protease,Anthrax LF prot
O=C(O)CC(C(=O)NC1CCCCC1)C1CCCO1 (configuration not stated),2.2,1.4,22137*,4.0,-0.8
COc1ccccc1N1CCN(Cc2cccc(OC)c2O)CC1,7.1,1.2,21009*,7.8,-6.4
C[C@H]1CN([C@@H](C)CO)S(=O)(=O)c2ccc(Br)cc2O[C@H]1CN(C)C(=O)c1cccc(F)c1,-0.3,8.3,3020,-2.3,-6.0
O=C(NC1CCCCC1)c1cc([N+](=O)[O-])ccc1N1CCCCC1,-1.4,-0.9,23223*,-2.4,-5.2
CCn1c(=O)c(C(=O)CN2CCCc3ccccc32)c(N)n(Cc2ccccc2)c1=O,?,9.1,32189*,2.0,12.3
C/C(=N\NS(=O)(=O)c1ccc(Cl)c([N+](=O)[O-])c1)c1cc2ccccc2o1,?,-5.6,22417*,-12.1,0.5
O=C(Cn1c(=O)n(-c2ccccc2)c(=O)c2sccc21)N1CCCC1,-0.6,-1.5,23839*,-4.1,0.0
COc1cccc2[nH]c3c(N4CCC(C)CC4)ncnc3c12,0.3,17.2,23249*,-3.8,-0.2
Cc1ccc(CC(=O)NCCc2ccc(S(N)(=O)=O)cc2)cc1,-0.1,-4.0,3648,19.0,7.0
CCNC(=O)n1nccc1C(C)Oc1ccccc1 (configuration not stated),0.0,9.1,21929*,-4.2,-9.9
O=C1CC(NNC(=O)c2ccc(Br)cc2)C(=O)N1 (configuration not stated),4.6,-8.2,3778,42.8*,8.3
O=C(Cn1cnc2c(oc3ccccc32)c1=O)N1CCN(c2ccccc2)CC1,0.5,4.7,6182,5.0,4.4
COc1cc(/C=C/CNC[C@H]2O[C@@H](n3ccc(=O)[nH]c3=O)[C@H](O)[C@@H]2O)ccc1O,0.1,11.0,4213,-4.3,2.5
Cc1ccc(C(=O)COC(=O)c2cnccn2)cc1,-0.2,7.4,3195,5.0,2.9
C/C(=N\NS(=O)(=O)c1ccc(C)c([N+](=O)[O-])c1)c1cc2ccccc2o1,-1.4,-4.9,16518*,-5.1,-4.2
CCc1ccccc1NC1Nc2cc(C)nn2S1 (configuration not stated),-0.7,11.8,3877,-4.7,-1.6
CC1(C)CC(=O)c2cc3c(nc2C1)CC(C)(C)CC3=O,0.5,-0.2,2148,-1.6,-2.9
COc1ccc(/C=N/NC(=O)COc2cccc3cccnc23)cc1OC,-1.1,37.4,4711,-6.1,-0.3
Cc1c([N+](=O)[O-])oc2c1C(=O)NCCC2,-0.2,3.5,3815,5.5,-6.4
COC(=O)COc1ccc(Oc2cc(C)nc(SC)n2)nn1,?,2.6,21755*,-5.9,0.8
COc1ccc(-c2nc3ccccc3[nH]2)cc1,-1.2,2.3,8106,-7.6,-1.7
CS(=O)(=O)NCCSCc1c(Cl)cccc1Cl,-1.8,5.5,17037*,-2.1,0.2
O=C(COC(=O)[C@H](Cc1c[nH]c2ccccc12)NC(=O)c1ccc(Cl)cc1)Nc1ccc2c(c1)OCO2,3.4,9.7,21349*,1.9,-3.3
Cc1cc2cc(CN(CCCO)S(=O)(=O)c3cccc4nsnc34)c(=O)[nH]c2cc1C,-0.2,8.8,22386*,2.5,1.5
N#Cc1sc2nc(-c3cccs3)cc(-c3ccc(Cl)cc3)c2c1N,?,-7.8,16199*,1.6,11.7
SMILES,BoNT-A LC inh2,MazF activator,Bead autofluor,BoNT F protease,Anthrax LF prot
COc1ccccc1NC(=O)c1ccc(S(=O)(=O)N2CCOCC2)cc1,?,-6.5,22270*,-4.3,-4.9
Cc1noc(C)c1-c1ccc2nc[nH]c(=O)c2c1,0.4,2.3,3564,-2.2,-1.8
NC(=O)c1cc(S(=O)(=O)NC2CCCCC2)co1,?,-10.0,22647*,-2.6,-2.2
COC(=O)c1ccccc1NS(=O)(=O)c1ccc(F)cc1,?,-4.3,20259*,1.9,-5.8
Cc1cc(C)cc(NC(=S)N=Nc2c(O)n(C)c3ccc(S(=O)(=O)N4CCOCC4)cc23)c1,36.8*,4.1,1933,3.5,15.2
Cc1ccc(NC(=O)C2(C)CCN2C(=O)CCC2CCCC2)cc1C (configuration not stated),-0.2,.,3638,2.3,9.0
CC1CCCCN1CCCNC(=O)c1ccc(N2CCCC2=O)cc1 (configuration not stated),0.1,-3.6,5958,5.4,-1.6
CCCC1=C(C(=O)OCC)C(c2ccc(F)cc2)n2ncnc2N1 (configuration not stated),0.0,-2.5,3021,-13.3,-1.7
Cc1ccc(C(=O)Nc2nnc(C3CCCCC3)s2)o1,-1.0,6.6,23882*,-4.1,-4.1
O=C(Nc1nncs1)c1cccc(S(=O)(=O)N2CCOCC2)c1,0.7,7.3,16353*,0.4,-0.4
CCN(CC)S(=O)(=O)c1ccc(Cl)c(C(=O)OC)c1,?,1.1,17005*,-3.6,0.8
Cc1cccc2cc(C(c3nnnn3Cc3ccccc3)N3CCN(c4ccccc4)CC3)c(=O)[nH]c12 (configuration not stated),-3.6,-11.4,18218*,-8.1,-3.4
Cc1ccccc1C(=O)NCCSc1ccccc1,-0.4,3.7,2093,-16.7,-1.0
CC1(Cc2ccccc2OC(F)(F)F)C(=O)Nc2c(Cl)ccc(Cl)c21 (configuration not stated),-0.2,.,3495,-1.9,-0.7
O=C(O)c1ccc(Cl)c(NC(=O)C2CCCN2S(=O)(=O)c2cccc3nsnc23)c1 (configuration not stated),-0.4,-1.8,20420*,-0.2,-3.0
O=C(Cn1c(-c2ccccc2)noc1=O)Nc1ccc(S(=O)(=O)N2CCOCC2)cc1,0.2,12.2,10369,-5.8,-4.9
Cc1ccc(C)c(C(O)c2ncc(-c3ccc4ccccc4c3)[nH]2)c1 (configuration not stated),0.0,.,3437,-2.0,-7.8
CN1CCN(S(=O)(=O)c2cccc(S(=O)(=O)c3cccc(S(=O)(=O)N4CCN(C)CC4)c3)c2)CC1,-1.1,6.2,21260*,-0.3,0.5
CN(CCc1ccccn1)Cc1ccc(Cl)cc1Cl,-4.3,5.6,24561*,-3.1,0.4
CN1CCC(N2CCN(C3CN(Cc4ccccc4)S(=O)(=O)C3)CC2)CC1 (configuration not stated),-1.4,.,5684,-3.7,-3.8
Cc1ccc2[nH]c(=O)c(CN(CCCO)S(=O)(=O)c3c(C)ccc4nsnc34)cc2c1,-0.8,4.4,10512,-9.2,-1.6
CC(C)(C)OC(=O)C[C@H]1C/C=C\C[C@H](CC(=O)N(CCO)Cc2ccccc2)C(=O)N[C@H](C(C)(C)C)COC1=O,0.0,9.3,3820,-1.5,-2.9
Cn1cc(-c2nnnn2-c2ccc(Cl)cc2)c(C(F)(F)F)n1,0.7,1.1,23367*,1.1,-0.8
CC1(C)CC(=O)C(N=Nc2cc3c(cc2[N+](=O)[O-])OCCO3)=C(O)C1,-0.5,93.2*,3229,-2.4,-6.9
CCc1ccccc1N1C(=O)c2cccc3c(N4CCOCC4)c([N+](=O)[O-])cc(c23)C1=O,-5.3,8.7,24654*,-10.7,-6.5
COc1cccc(OC)c1C(=O)Nn1c(C2CCC2)nc2ccccc2c1=O,?,-3.2,19169*,6.6,-8.2
CC(C)OC(=O)c1nn2c(C(F)(F)F)cc(-c3ccco3)nc2c1Cl,0.2,19.9,2868,6.1,4.6

# Assay outcomes from PubChem BioAssay.
